The whole screen tested about 53,000 sequences, of which about 3,700 (7%) were called active.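 How the source made its calls: active means gene knockdowns whose robust z-score for IL-1 alpha signal is at least 2 or at most -2, so actives lie on both sides; inactive means the rest.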 Shown is part of a subset that was picked to be rich in actives.
Assay: Components of the Cytosolic LPS Sensing Pathway: Gene Identification via Genome-wide siRNA Screen;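 further: robust z of the log signal after scaling to non-targeting control siRNA wells of the plate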
Settings: RAW264.7 macrophages, IL-1a HTRF, actives lie on both sides, screened at 100 nM (by protocol), cells primed 5 h with Pam3CSK4 first
Procedure, shortened: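 RAW264.7; siRNA 100 nM final, RNAiMAX, 48h 37 degrees C; Pam3CSK4 5 h; LipidA + TransIT-TKO 24 h; IL-1a HTRF; CellTiter-Glo viability; robust z vs negative-control median.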

z-score, active:
GCGCACAGUACAUUCAUUUTT against Drd5 3.62
GUUCCGACUGAACUUGUAUTT against Psmb3 -2.55
GGCUCAGACCUGGAUACAUTT against Oas1e -2.31
GGAAAAAAUUAAAGAGCACTT against Gmcl1 2.15
CGAAAAUCAAGCGGAAUUUTT against Zmiz1 2.49
CGAUUAUGAGCACUAUAUUTT against Ddx20 2.12
GGUACCAUCCGGAAUACAATT against Zdhhc19 3.95
GGAUAAAGGAAUCUGAUCUTT against Unc80 -2.58
GUGCAGGUCCUAAUCUGAATT against Asb1 2.15
CCCAUGUCGUGACAUCACATT against Slc26a7 -2.93
GGUCACUGAACCUAUUUCCTT against Arhgap15 -2.56
CCCGGAGCUUGAAUUACUGTT against Usp7 2.36
CCUAAAAGACUUCAUCCGUTT against Kcnh8 2.32
GGGCAAAAUAUAGCAAUGATT against Vmn1r233 -2.11
GCUCGAAAACUGAGAGUUATT against Pcdhgb1 3.32
GGAUCUAUAUCCAGUAGAGTT against Mief2 3.38
GGAUGAUCUUGGUGUACACTT against Tmem91 3.04
GGAUGCAAUCGACAUGGAGTT against Atp5pb 2.71
GCGUGGUUUCUGAAUACAUTT against Nt5e 6.67
GCCCUACCUUACCUGAUACTT against Rab17 2.03
GAGCCACUUUCUCAAGUGUTT against Pou3f1 3.02
GGCCCAUGAUCCAUUUUGGTT against Prnp -2.07
GCCAUUUUAGAGCAGAUCCTT against Rundc3a -2.33
GGUGUCUGCGUGAAGAUCATT against Cacng8 2.81

z-score, inactive:
CCGCACAUGCUCUCAAAUATT against Polr3d -1.25
GGGAAUGAAAAGUCAAAAGTT against Stard7 -0.047
GCAUGAAUUUUGCACGGACTT against Rad18 1.04
GGUUUAACUGUAGCAUAAGTT against Pde12 -0.0106
GGUUGUUAUGGUCUCAUAUTT against Lrrc40 -0.62
GGACUUUCUGAUGGACUUGTT against Sapcd1 1.59
GCAUUUAGUGAGUUCAGUGTT against Kirrel3os 0.855
GCAACAUAUGUUCAAGAUCTT against Ccdc163 0.53
GGUUCAUCAAACUUGCUUGTT against Olfr1312 0.569
GGUUAAAGGAGCAGUCUAUTT against Dbn1 0.636
GGUGAUGCGCCUGAAGGAUTT against Ntng2 -0.668
CCAACUGUGAUCAGUGAGCTT against Shank3 -0.387
GGAAGACAGGCAUAAAAAATT against Slc41a2 -1.38
GGGACUUGAUCUCCUGAGUTT against Krtap4-2 -0.223
GGAAGAUAACCAUUUUGAATT against Setd4 -0.777
GCACUCAAGACCUGUAUGATT against Cldn18 0.627
GCAAAUUGGUCAUCGACUGTT against Alg1 0.0456
GCCACAGGAUGCUAGCAAATT against Bex2 0.282
GUUAUUUGUAUGGUGAGAUTT against Hpcal1 -1.06
GGCAAAAUAAAGCUUAAGGTT against Robo3 -0.517
GGGAAAUGUUUUCCAAAGATT against Tep1 0.776
GGACAGCAAGACCAACCUATT against Elavl2 -1.87
CGUUUUUGUCUAGUUUGAATT against Macrod2 -1.08
GGAGAAAUGUUGUUGUCUUTT against Kcng3 -0.327
GCAUUAUUCAUAUGUUGGUTT against Fpr-rs4 -0.318
GGUGUAAAGUAAUCAAGGCTT against Dbx2 0.453
GCCUAUUUCCGUGAACCCGTT against Mgmt -1.04
CGUGGAAUGAAGAUUGUCCTT against Hsd17b12 0.284
GGCAAGCACACAAUGAUGCTT against Plin5 -0.0222
GGGAAGAAAAUCAAACUCATT against Fabp1 0.504
GGAAGAGAGCGAUUAAAUUTT against Rsrc2 0.839
GCGAUGCUGGCAAGUAUGUTT against Robo1 0.45
GGAAAUCAAGCCCUACAUCTT against Col4a2 0.152
GCGGAAAAAUUACUUUCUUTT against Tas2r107 -2
GGCAGAAGCCUAAAACGGUTT against Nudt2 0.00394
GGGAAGGAAUAUGAUGGGCTT against Sik3 -0.704
GGAAAACAACGAAUUGCUCTT against Uri1 0.791
GGUCCAACGAUAUGUUGACTT against Cyp2c67 1.27
GGUAACUUCAUGUGCAGCATT against Ldlrad3 -1.71
GGAAAAAAAACACUGACUGTT against Hoxa5 1.05
GGUAAUAGGAGAUACUGUGTT against Gzme 0.624
GCAGUGUAUACCUGGGCUATT against 1700001C19Rik 0.388
GGAUCAGACAUGCAAGAGGTT against Xlr5c -1.81
GGUACUUUCGCAUCCUGCATT against Rnaseh2b -0.397
GGAGUCUGAAGAUGACAUGTT against Rplp1 -0.775
CCUAGAUGACACUUGGGUGTT against Nup35 -1.4
CGAGCUUUGAAAGUUUAAUTT against Pcsk2 0.591
GGCUAAAUAUGUGAUUAGUTT against Maob -0.311
GGUGACUUCGGAGAAAAGGTT against Sncaip 0.257
GCUUAGUUUAUGAGAAUGCTT against Ptprh -0.791
GCAGAGAUACCUAUCAAAGTT against Angptl4 1.16
GCCUUCAAGCCAAAGAUAGTT against Lin54 -0.582
GCUGUUCAAUUUGAUUACUTT against Dapp1 1.77
GGUGGUUUAACUGGAUAUUTT against Paip2b -1.95
GGAUGAGGAGGAAAAGCUGTT against Nop2 -1.86
GGCUCAAGUAUGAGUCUCATT against Calhm2 0.73
GGCUUUUGGAGAAAAAGGATT against Nus1 1.92
CCAGAUACCCAUAAUAUCUTT against Mbnl1 -0.604
GGAUUCAGCAGCUUCAGAATT against Rex1bd 0.221
CGUACUUCAGCGAUUUAAATT against Exoc2 0.555
CCUCCAGUUCAGAAUUCUATT against Surf4 0.634
GCUACCAGGAUAGCGAAACTT against P2rx2 0.826
GGAUCUUGGCUAAAGAGGGTT against Slc25a25 0.0129
GGUUCUGCACAUCUGAACATT against Cst3 -0.109
CGACCAAAAUCAAAACAGCTT against Defb12 -0.093
CCCUUGAGUCAUUCUCUAATT against Gsto1 0.0391
CGACCACACAGGGAUAUACTT against Sectm1a -0.169
CCACUACAACAACACUUAUTT against Keg1 0.84
CGGUCCAGGAAGAAUGUUUTT against Bckdhb -0.781
GGCUUACACAAAAAUCUGUTT against Camk2d -0.36
GGGCUUUCACACAAUCCCUTT against Kcns1 -0.362
GCUAAGAAACUGGUCUCAUTT against Reg4 -0.151
GGCACAUGAGACAGCUUUUTT against Tmem160 0.0311
GGAGAUAUUAUUGUUCAGATT against Cemip2 -0.337
GGUCUGGAGACUUUCAGUCTT against Hexa 0.521
CCUACAACGAACGGGAGAATT against Dpm1 0.408
CGAUCGAAUCCUUAAGUACTT against Ttll1 -0.0193
CCUCUUCAACAAACAAGCATT against Zscan22 -0.379
GGUAUAGUAGUGGAAGAUUTT against Uso1 0.341
CCUUGGACUGAUAUUAGCUTT against Dtx3 0.0235
GGAAGCAAAAUAAAGAAACTT against Myo1e 0.109
GGAGAAAUGCCAUUGCGUCTT against Wnt3 0.169
GGUGUUAAGACUCAGCUCATT against Micall2 -1.49

Source: PubChem BioAssay AID1508600 (Functional Genomics Laboratory (NCATS/FGL), 2020)
